According to PubChem BioAssay AID1159580 (chemical genetic matrix, 2015):
“And” between values parts separate entries of the source, which are not always exact repeats. Equal values may be shown once. Screen size: about 5,500 compounds; about 2,000 (36%) were called active. About 18% were inconclusive and are not listed. No stated cut-off is given here; in the data, active means normalized growth mostly below about 0.91 (no sharp cut-off); inconclusive means no clear call, values can overlap the other calls; inactive means mostly above about 0.92. Some of the results follow.

Assay: chemical genetic growth profiling, strain panel (AID 1159580);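 further: tested at 20 µM; growth read once vehicle control cultures reached saturation at 30 °C; 1 = growth at the plate median or of vehicle wells; lower values mean less growth of the strain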
Conditions: S. cerevisiae deletion strains, growth OD

Measured: normalized growth

Cc1ccccc1C(OCCN(C)C)c1ccccc1 (centres undefined)
inactive: locus YAL021C, strain ccr4, active compounds read low 0.977 | locus YAL026C, strain drs2, active compounds read low 1 | locus YAL030W, strain snc1, active compounds read low 1 | locus YAL040C, strain CLN3, active compounds read low 0.992 | locus YBL061C, strain skt5, active compounds read low 1 | locus YBR009C, strain hhf1, active compounds read low 0.996 | locus YBR021W, strain FUR4, active compounds read low 0.913 | locus YBR023C, strain chs3, active compounds read low 1.01 | locus YBR171W, strain sec66, active compounds read low 1.01 | locus YBR229C, strain ROT2, active compounds read low 1 | locus YBR231C, strain swc5, active compounds read low 1 | locus YBR279W, strain paf1, active compounds read low 0.993 | locus YCL011C, strain gbp2, active compounds read low 1.01 | locus YCL016C, strain dcc1, active compounds read low 1.01 | locus YCL029C, strain bik1, active compounds read low 1.01 | locus YCL061C, strain MRC1 (second series), active compounds read low 0.987 | locus YCL061C, strain MRC1, active compounds read low 1.01 | locus YCL069W, strain vba3, active compounds read low 1.01 | locus YCR088W, strain abp1, active compounds read low 1 | locus YDL005C, strain med2, active compounds read low 0.986 | locus YDL035C, strain GPR1, active compounds read low 1.01 | locus YDL040C, strain nat1, active compounds read low 1.01 | locus YDL074C, strain BRE1, active compounds read low 0.959 | locus YDL101C, strain DUN1, active compounds read low 1 | locus YDL134C, strain PPH21, active compounds read low 1.01 | locus YDL185W, strain tfp1, active compounds read low 1.02 | locus YDL192W, strain arf1, active compounds read low 1.01 | locus YDR001C, strain nth1, active compounds read low 1.01 | locus YDR069C, strain doa4, active compounds read low 0.994 | locus YDR101C, strain arx1, active compounds read low 1.01 | locus YDR137W, strain rgp1, active compounds read low 1.07 | locus YDR150W, strain NUM1, active compounds read low 0.994 | locus YDR159W, strain sac3, active compounds read low 1.01 | locus YDR162C, strain NBP2, active compounds read low 0.993 | locus YDR195W, strain ref2 0.996 | locus YDR297W, strain sur2, active compounds read low 1.01 | locus YDR318W, strain mcm21, active compounds read low 1.02 | locus YDR334W, strain swr1, active compounds read low 1.01 | locus YDR335W, strain msn5, active compounds read low 1 | locus YDR363W, strain ESC2, active compounds read low 0.998 | locus YDR388W, active compounds read low 1.01 | locus YDR392W, strain spt3, active compounds read low 0.966 | locus YDR502C, strain sam2, active compounds read low 1.01 | locus YEL003W, strain gim4, active compounds read low 0.981 | locus YEL037C, strain rad23, active compounds read low 0.999 | locus YEL061C, strain CIN8 (second series), active compounds read low 1.01 | locus YEL061C, strain CIN8, active compounds read low 1 | locus YER002W, strain NOP16, active compounds read low 1.01 | locus YER015W, strain faa2, active compounds read low 1 | locus YER016W, strain bim1, active compounds read low 0.998 | locus YER110C, active compounds read low 1.01 | locus YER111C, strain swi4, active compounds read low 1 | locus YER155C, strain BEM2 (second series), active compounds read low 1.01 | locus YER155C, strain BEM2, active compounds read low 1.01 | locus YER167W, strain BCK2, active compounds read low 1 | locus YFR010W, strain ubp6, active compounds read low 1 | locus YGL078C, strain dbp3, active compounds read low 1 | locus YGL086W, strain mad1, active compounds read low 0.994 | locus YGL167C, strain pmr1, active compounds read low 1.01 | locus YGL173C, strain kem1, active compounds read low 0.994 | locus YGL227W, strain vid30, active compounds read low 1.02 | locus YGL240W, strain doc1, active compounds read low 0.994 | locus YGL248W, strain PDE1, active compounds read low 1 | locus YGL253W, strain hxk2, active compounds read low 1.01 | locus YGR078C, strain PAC10, active compounds read low 1 | locus YGR135W, strain pre9, active compounds read low 1 | locus YGR252W, strain gcn5, active compounds read low 0.902 | locus YHR013C, strain ard1, active compounds read low 0.986 | locus YHR027C, strain rpn1, active compounds read low 0.997 | locus YHR030C, strain SLT2, active compounds read low 1 and 0.992 | locus YHR079C, strain IRE1 (second series), active compounds read low 1.02 | locus YHR079C, strain IRE1, active compounds read low 0.973 | locus YHR094C, strain hxt1, active compounds read low 1 | locus YHR129C, strain ARP1, active compounds read low 1.01 | locus YHR142W, strain chs7, active compounds read low 1.01 | locus YHR200W, strain rpn10, active compounds read low 1.01 | locus YIL066C, strain RNR3, active compounds read low 1.01 | locus YIL073C, strain SPO22, active compounds read low 1.05 | locus YIL125W, strain kgd1, active compounds read low 0.994 | locus YIR030C, strain dcg1, active compounds read low 1.02 | locus YJL092W, strain hpr5, active compounds read low 1.01 | locus YJL095W, strain BCK1 (second series), active compounds read low 1.01 | locus YJL095W, strain BCK1, active compounds read low 0.983 and 0.99 | locus YJL115W, strain asf1, active compounds read low 0.992 | locus YJL129C, strain trk1, active compounds read low 0.986 | locus YJL134W, strain LCB3, active compounds read low 1 | locus YJL154C, strain vps35, active compounds read low 1 | locus YJL164C, strain tpk1, active compounds read low 0.991 | locus YJL166W, strain qcr8, active compounds read low 1.01 | locus YJL168C, strain set2, active compounds read low 1.01 | locus YJL187C, strain SWE1 (second series), active compounds read low 1 | locus YJL187C, strain SWE1, active compounds read low 1.01 | locus YJR043C, strain POL32, active compounds read low 0.995 | locus YJR066W, strain TOR1, active compounds read low 0.952
